The panel holds about 83,000 compounds, 20% with a hit somewhere; the sample as a whole holds those more often.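 Cell lines were cultured in 96-well plates, exposed to a single compound concentration, and assessed for percent growth 48 hours later.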 Values without a mark were called inactive. Active and inactive are the calls of the source. How the source made its calls: active means growth percent below 10; inactive means the rest.

The subject of the test is MDA-MB-468 breast. The experiment in a line: NCI-60 one-dose screen, 48 h (100 = growth as untreated, 0 = no growth, -100 = all killed). The following applies: 10 µM unless noted.
Take `CCOc1ncc([N+](=O)[O-])c(OCC)n1`: the growth is 115%. Take `O=C(Nc1nc2ccc(F)cc2s1)c1cc(-c2ccc(F)cc2)n2nc(-c3ccccc3)cc2n1`: the growth is 92%. Turning to `COc1ccc(C2CC(c3ccc(OC)c(OC)c3)=NN2C(=O)c2cc(OC)c(OC)c(OC)c2)c(OC)c1` (stereo not given), the growth is 53.6%.

On to `CC1(C)CC(=O)C2=C(C1)Nc1cc3c(cc1C2c1ccc(F)cc1)OCO3` (stereo not given), for which the growth was 71.4%.

In the case of `CS(=O)(=O)c1cccnn1`, the growth is 74%. In the case of `O=C1c2ccccc2CN1c1ccccc1`, the growth is 101%. Next, `O=C1c2cccnc2C(=O)c2nc3cc(N4CCN(C5CC5)CC4)ccc3nc21`: -22% (active). Next, `CC(C)c1ccc2c(c1)CC[C@H]1[C@](C)(C(=O)OCC#CCN3CCCC3)CCC[C@]21C`: 52.4%.

`CC1(C)C(=O)/C(=C\c2ccco2)C[C@]2(C)[C@H]3CC[C@@H]4[C@@H](C(=O)/C=C/c5ccco5)CC[C@@]4(C)[C@]3(C)CC[C@@H]12`: the growth is -1.49% (active). The result for `COc1ccc(NC(=O)c2cc(NCc3cc(O)ccc3O)ccc2O)cc1` reads 88.5%. Next, `CCNCCNc1cc(-c2ccc(Cl)cc2)c(C#N)c2nc3ccccc3n12`: -45.3% (active); `CCCCCCCC/C=C\CCCCCCCCOc1cccc(CC(=O)NCC[N+]2(C)CCCCC2)c1`: 52.6%. Next, `O=c1ccc2nc(C(F)(F)F)nn(-c3ccccc3)c-2c1`: -73.5% (active); `Cc1nc2oc3ccccc3c(=O)c2cc1C(=O)NCc1ccccc1`: 89.2%. With `C#Cc1nc(/C=C/C(=O)c2nccn2C)cs1`, the growth is -28.5% (active).

Consider `CCCCC(CCc1ccccn1)C(=O)c1ccccc1` (stereo not given), for which the growth is 109%. The result for `Cc1ccc(/C=C/C(=O)c2ccc(N)cc2)c(C)c1` reads 88.7%; that for `N#CC1=CC2CN(Cc3ccccc3)C1C1C(=O)N(c3ccccc3)C(=O)C21` (stereo not given), 93.8%; that for `O=C(CCCCCCNC(=O)C(O)(O)C(F)(F)F)Nc1ccc(Cl)cc1`, 16.9%. Next, `C=C1C(=O)O[C@H]2[C@H]1CCC(/C=N/c1ncc(Br)cc1N)=C\CC[C@@]1(C)O[C@@H]21`: -51% (active); `COc1cc2ncnc(Nc3ccc(S(=O)(=O)Nc4nccs4)cc3)c2cc1OCCCN1CCOCC1`: 107%.

On to `COC(=O)C(CSC(c1ccccc1)(c1ccccc1)c1ccccc1)NC(=O)C(CC(N)=O)NC(=O)OCc1ccccc1` (stereo not given), for which the growth was -17.7% (active). Next, `COc1c(CCC[P+](c2ccccc2)(c2ccccc2)c2ccccc2)cc2c(c1OC)OCO2`: -28% (active); `CN1CCN(C(=O)[C@]2(C)CC[C@]3(C)CC[C@]4(C)C(=CC(=O)[C@@H]5[C@@]6(C)CCC(=O)NC(C)(C)[C@@H]6CC[C@]54C)[C@@H]3C2)CC1`: 101%; `Cc1ccc(F)cc1NC(=O)c1cc(Cl)ccc1Nc1ccccc1`: 61.8%.

Regarding `O=C1NC(=O)C(c2ccc(Cl)cc2Cl)N1` (stereo not given), the growth was 106%.

Take `O=C1c2c(c3c4cccnc4[nH]c3c3ccc4ccccc4c23)C(=O)N1CCN1CCCCC1`: the growth was 29.4%. Next, `Nc1ccc(C(=O)Nc2cccc(C(=O)Nc3ccc4c(O)c(N=Nc5ccc(N=Nc6ccc(S(=O)(=O)O)cc6)cc5)c(S(=O)(=O)O)cc4c3)c2)cc1`: 100%; `CN(C)N=Nc1nn(C(=O)Nc2ccc(Cc3ccccc3)cc2)c2ccccc12`: 69.2%; `COCCNC1=C(Cl)C(=O)c2ccccc2C1=O`: 76.8%. With `COc1ccc(NC(=O)c2ccc(/C=C/C(=O)c3ncc[nH]3)cc2)cc1`, the growth was 44.3%. The result for `COc1ccc(/C=C(\C(=O)NCc2cccnc2)S(=O)(=O)c2ccccc2)cc1OC` reads 1.86% (active); that for `CN(C)C=Nc1cc(Cl)ccc1Cl`, 102%. Next, `CCOC(=O)CNP(=O)(OC[C@@H](Cc1ccccc1)NC(=O)c1cc2ccccc2s1)Oc1ccccc1` (stereo not given in full): -5% (active); `N#CC1C(C#N)C2c3ccccc3C=CN2C1C(=O)c1ccc(Br)cc1` (stereo not given): 99.6%; `COc1cc(NS(C)(=O)=O)ccc1Nc1c2ccccc2nc2c(C)cccc12`: -14.3% (active). Regarding `NC1=NN=C(N)C1=Cc1cc2ccccc2n2nnnc12`, the growth is 94.8%. Turning to `Cc1ccc(S(=O)(=O)Oc2ccc3sc4c(CO)ccc(NCCN(C)C)c4c(=O)c3c2)cc1`, the growth is -75.1% [100 µM] (active). The result for `COC(=O)c1c2c(c(C)[n+]([O-])c1C)C(=O)C(NCc1cccc(OC)c1)=CC2=O` reads -21.3% (active); that for `CC(C)(C)Nc1nc2c(OCCc3ccccc3)cccn2c1-c1cccc(Oc2ccccc2)c1`, -12.7% (active).

The values above are taken from PubChem BioAssay (NCI).
